Hits are enriched below; roughly 9% of the tested compounds scored in any of these assays.
12-LOX inh: ALOX12 (human) lipoxygenase inhibition; Potency, µM (series often up to 108 µM), for inactives: top-dose activity change, negative = inhibition, actives largely listed as inhibitors; purified 12hLO, xylenol orange hydroperoxide absorbance; 1.1% of 580,000 active; P18054; further: on the % scale 0 is the no-effect control and ±100 the full control effect
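Hydroperoxide product was detected by ferrous iron/xylenol orange as the 573 to 405 nm absorbance ratio. Arachidonic acid at 40 uM (final) was turned over for 30 min at room temperature by 150 nM human 12hLO, pH 7.0 Hepes buffer, after 15 min compound preincubation.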
PLK1 PBD inh: PLK1 (human) polo-box domain binding inhibition; P53350; Plk1 PBD binding of FITC phosphopeptide, fluorescence polarization; Potency, µM, without a hit: max response, negative = inhibition, most hits filed as inhibitors; 2.8% of 360,000 active; further: series mostly up to about 57 µM; on the % scale 0 is the no-effect control and ±100 the full control effect; nearly all actives have a fitted effect of over 65% in size
Target sequence (P53350 whole entry, looked up, the tested form may be a part): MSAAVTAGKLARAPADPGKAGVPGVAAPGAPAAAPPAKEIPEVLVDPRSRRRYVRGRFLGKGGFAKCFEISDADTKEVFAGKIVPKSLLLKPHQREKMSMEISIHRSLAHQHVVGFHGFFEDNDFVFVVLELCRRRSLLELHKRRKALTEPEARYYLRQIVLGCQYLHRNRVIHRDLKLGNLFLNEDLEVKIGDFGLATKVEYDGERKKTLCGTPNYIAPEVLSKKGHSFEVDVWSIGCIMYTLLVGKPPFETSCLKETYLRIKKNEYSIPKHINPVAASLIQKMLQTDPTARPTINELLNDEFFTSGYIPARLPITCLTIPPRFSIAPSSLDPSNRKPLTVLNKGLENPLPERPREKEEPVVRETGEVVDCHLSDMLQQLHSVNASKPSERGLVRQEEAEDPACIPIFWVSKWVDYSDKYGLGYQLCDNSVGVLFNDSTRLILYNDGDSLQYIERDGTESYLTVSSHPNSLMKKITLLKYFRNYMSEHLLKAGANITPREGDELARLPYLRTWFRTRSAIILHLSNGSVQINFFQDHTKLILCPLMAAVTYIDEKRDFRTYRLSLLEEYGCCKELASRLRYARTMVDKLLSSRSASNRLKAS
G9a inh: inhibitors of human histone lysine methyltransferase G9a. Q96KQ7. G9a H3K9 monomethylation, AlphaScreen, 2 h. Potency, µM (highest dose often 102 µM), for the others: at the top dose activity, negative = inhibition, actives largely listed as inhibitors. 8.8% of 350,000 active. AID 504332; further: on the % scale 0 is the no-effect control and ±100 the full control effect; nearly all actives have a fitted effect of over 75% in size
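G9a (20 nM) was preincubated 15 min with compound, then reacted 2 h at room temperature with 500 nM biotin-H3K9 peptide and 20 µM SAM. Monomethyl-H3K9 detected by AlphaScreen using anti-H3K9me1 antibody.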
HP1b binding inh: blocks HP1-beta chromodomain binding to methylated histone tails | P83916 | AlphaScreen HP1-beta / biotin-H3K9me3 peptide binding | Potency, µM (doses to about 114 µM), for the others: at the top dose activity change, negative = inhibition, actives largely listed as inhibitors | 0.56% of 390,000 active; further: nearly all actives have a fitted effect of over 70% in size
Target sequence (P83916 whole entry, looked up): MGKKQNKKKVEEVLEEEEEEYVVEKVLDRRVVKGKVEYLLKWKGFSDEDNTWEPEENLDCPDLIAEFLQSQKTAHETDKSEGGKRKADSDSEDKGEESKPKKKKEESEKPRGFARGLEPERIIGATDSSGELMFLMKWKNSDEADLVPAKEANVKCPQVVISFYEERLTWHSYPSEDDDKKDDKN
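Compound inhibition of the preformed complex between 50 nM HP1-beta and 50 nM biotinylated H3K9me3 peptide was read by AlphaScreen. Buffer was PBS pH 7.4 with 0.01% Tween-20. Incubations ran 30 min at room temperature, with 10 ug/mL donor/acceptor beads.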
BAZ2B block: inhibitors of human BAZ2B bromodomain; Q9UIF8; AlphaScreen BAZ2B-H3K14Ac peptide displacement; Potency, µM (highest dose often 114 µM), inactives show top-dose activity change, negative = inhibition, most hits filed as inhibitors; 4.4% of 360,000 active; further: on the % scale 0 is the no-effect control and ±100 the full control effect; nearly all actives have a fitted effect of over 60% in size
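Multi-concentration screen (max 110 uM) measuring displacement of acetylated histone H3 peptide from BAZ2B by AlphaScreen, using 50 nM protein, 50 nM peptide and 10 ug/mL streptavidin donor plus Ni-chelate acceptor beads.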
JMJD2A Tudor inh: blocks the human JMJD2A Tudor domain; O75164; AlphaScreen JMJD2A-Tudor / H3K4me3 peptide binding; Potency, µM (doses to about 114 µM), inactives show at the top dose activity change, negative = inhibition, usual class: inhibitors; 4.4% of 390,000 active; further: on the % scale 0 is the no-effect control and ±100 the full control effect; nearly all actives have a fitted effect of over 50% in size
TbPYK confirm: Trypanosoma brucei pyruvate kinase inhibition, cherry-pick confirmation; shares compounds with PLK1 PBD inh; recombinant TbPYK, Kinase-Glo ATP luminescence; Potency, µM (doses to about 76.9 µM), without a hit: at the highest dose activity change, negative = inhibition, usual class: inhibitors; 67% of 890 active; AID 720569; further: on the % scale 0 is the no-effect control and ±100 the full control effect; nearly all actives have a fitted effect of over 70% in size
TbPYK orthogonal: inhibits T. brucei pyruvate kinase in orthogonal ADP-Glo assay | 62% of 890 active | Potency, µM (doses to about 76.9 µM), for the others: at the highest dose activity change, negative = inhibition, actives largely listed as inhibitors | recombinant TbPYK, ADP-Glo luminescence, 60 min | shares compounds with PLK1 PBD inh | AID 720584; further: on the % scale 0 is the no-effect control and ±100 the full control effect; nearly all actives have a fitted effect of over 75% in size
An asterisk follows results filed as active; ? = inconclusive; nt = no result given; [ ] = dose if it differs, or a comment. The call rests on the fitted dose curve; in most records, active means well fitted curve in the direction sought with a large enough effect; inconclusive means small, poorly fitted or top-dose-only effect, or another doubt; inactive means no such curve, though single readings can be large; an effect the other way counts as inactive or inconclusive. Potency means the concentration at half of the fitted maximal effect.

SMILES	12-LOX inh	PLK1 PBD inh	G9a inh	HP1b binding inh	BAZ2B block	JMJD2A Tudor inh	TbPYK confirm	TbPYK orthogonal
COc1ccc(N2C(=O)/C(=C/c3cccs3)C(=O)NC2=S)cc1	28.2µM*	2.12µM*	7.08µM*	-16.7%	-38.5%	35.5µM*	15.8µM*	25.1µM*
C=CCN1C(=O)/C(=C/c2cccs2)C(=O)NC1=S	44.7µM*	5.32µM*	8.91µM*	-7.0%	?	79.4µM*	22.4µM*	35.5µM*
COC(=O)C(O)(c1c[nH]c2ccccc12)C(F)(F)F (stereo unspecified)	?	-1.0%	7.7%	31.8%	7.6%	-12.6%	nt	nt
CC(=O)C1C(N2CC2)CC2C3CC=C4CC(O)CCC4(C)C3CCC21C (stereo unspecified)	3.3%	-12.0%	nt	6.4%[57 µM]	nt	-26.9%	nt	nt
COc1ccc(-n2c(CNCCc3ccc(C)cc3)nc3ccccc3c2=O)cc1	?	-1.6%	20.4%	31.1%	?	-33.3%	nt	nt
CC(C)CC1C(=O)N2CCC[C@H]2[C@]2(O)O[C@](NC(=O)[C@@H]3C=C4c5cccc6[nH]c(Br)c(c56)C[C@H]4N(C)C3)(C(C)C)C(=O)N12 (stereo partly specified)	nt	nt	nt	1.6%	nt	?	nt	nt
O=C1NC(=O)N(c2ccc(F)cc2)C(=O)/C1=C/c1ccc(N2CCOCC2)cc1	-18.4%	11.9µM*	39.8µM*	29.6%	1.2%	-1.9%	?	?
Cc1cc(C)n2nc(SCC(=O)N3CCC4(CC3)OCCO4)nc2n1	28.3%	-6.2%	14.7%[2.33 µM]	6.0%	-1.7%	-13.3%	nt	nt
COc1ccc(N2C(=O)/C(=C/c3ccc(N(C)C)o3)C(=O)NC2=S)cc1	?	105.6%	44.7µM*	30.2%	?	-6.4%	?	?
CN1C[C@H](C(=O)N[C@@]2(C)O[C@@]3(O)C4CCCN4C(=O)C(Cc4ccccc4)N3C2=O)C[C@H]2c3cccc4[nH]cc(c34)C[C@H]21 (stereo partly specified)	nt	nt	-8.5%[2.33 µM]	nt	nt	nt	nt	nt
COC(=O)C1=C(c2ccc(Cl)c(C(F)(F)F)c2)C[C@@H]2CC[C@H]1N2C(=O)NCCOc1ccccc1Cl	nt	-0.6%	-4.9%[2.33 µM]	35.6%	5.9%	-14.8%	nt	nt
O=C1NC(=O)N(c2ccccc2)C(=O)/C1=C/c1ccoc1	?	5.32µM*	39.8µM*	23.3%	?	-14.0%	?	-28.5%
Cc1ccc(/C=C2\C(=O)NC(=S)N(c3ccc(F)cc3)C2=O)o1	?	3.77µM*	3.98µM*	-17.5%	56.2µM*	50.1µM*	15.8µM*	20µM*
O=P1(Oc2ccccc2)CC=CC(COCc2ccccc2)O1 (stereo unspecified)	nt	nt	nt	35.3%	nt	0.7%	nt	nt
CN1C(=O)NC(=O)C2(Cc3ccccc3N3CCOCC32)C1=O (stereo unspecified)	11.5%	-9.3%	-1.4%[59 µM]	4.5%	2.8%	-1.5%	nt	nt
COc1ccc(N2C(=O)/C(=C/C=C/c3ccccc3[N+](=O)[O-])C(=O)NC2=S)cc1	11.2µM*	1.34µM*	6.31µM*	25.1µM*	50.1µM*	12.6µM*	11.2µM*	25.1µM*
O=C1NC(=O)N(c2ccccc2F)C(=O)/C1=C/c1ccc(Sc2nc3ccccc3[nH]2)o1	31.6µM*	?	6.31µM*	?	31.6µM*	22.4µM*	14.1µM*	15.8µM*
CCN(CC)c1ccc(/C=C2\C(=O)NC(=S)N(C)C2=O)o1	?	91.5%	12.0%[12.7 µM]	-8.2%	?	-26.4%	nt	nt
CCCCc1nc(N2CCNCC2)c(C#N)c2c1CSC(C)(C)C2	0.0%	-18.8%	-26.2%[59 µM]	-5.2%	-25.8%	-16.5%[57.1 µM]	nt	nt
CCOC(=O)c1sc(N=Nc2c(O)[nH]c(=O)[nH]c2=O)c(C(=O)OCC)c1C	nt	nt	-22.8%[59 µM]	nt	-36.5%	nt	nt	nt
Cc1ccc(/C=C2\C(=O)NC(=S)N(c3ccc(F)cc3)C2=O)s1	?	1.34µM*	6.31µM*	11.0%	44.7µM*	-34.0%	12.6µM*	?
CCc1ccc(NC(=O)c2ccc(F)c(S(=O)(=O)N3CCC4(CC3)OCCO4)c2)cc1	-20.4%	nt	6.0%[59 µM]	44.6%	-0.9%	-12.5%	nt	nt
Nc1cc(C(=O)Nc2ccccc2F)ccc1N1CC2CC(C1)c1cccc(=O)n1C2 (stereo unspecified)	1.5%	-1.6%	nt	nt	nt	nt	nt	nt
COc1cc2c(cc1OC)[C@@H]1C(=O)c3ccc4c(c3O[C@@H]1CO2)C[C@H](C(C)C)O4	205.4%	-7.4%	nt	-5.7%	?	?	nt	nt
Cc1ccc(/C=C2\C(=O)NC(=S)N(c3ccccc3F)C2=O)s1	39.8µM*	1.19µM*	?	?	50.1µM*	70.8µM*	7.94µM*	11.2µM*
SMILES	12-LOX inh	PLK1 PBD inh	G9a inh	HP1b binding inh	BAZ2B block	JMJD2A Tudor inh	TbPYK confirm	TbPYK orthogonal
O=C1/C(=C/c2cccnc2)N2CCC1CC2	-0.9%	-2.9%	?	35.1%	-7.9%	2.8%	nt	nt
Cc1cccc(CN2CCCN(Cc3ccc(Cl)cc3)S2(=O)=O)c1	0.0%	-1.8%	130.4%	140.5%	48.7%	73.2%	nt	nt
N#Cc1ccc(CN2Cc3ccccc3-n3nncc3C2)cc1	-13.3%	-0.9%	nt	nt	nt	nt	nt	nt
O=C1NC(=O)N(c2ccccc2)C(=O)/C1=C/c1coc2ccc(O)cc2c1=O	44.7µM*	11.9µM*	-114.4%[59 µM]	12.2%	?	?	22.4µM*	?
CC1=NNC(=O)C1Br (stereo unspecified)	?	9.47µM*	nt	14.1µM*	nt	89.1µM*	3.16µM*	5.01µM*
COc1cccc(N2C(=O)/C(=C/c3ccc(C)o3)C(=O)NC2=S)c1	10µM*	2.67µM*	4.47µM*	?	50.1µM*	22.4µM*	15.8µM*	28.2µM*
COc1ccc(CN2C(=O)NC(=O)/C(=C\c3ccco3)C2=O)cc1	39.8µM*	1.19µM*	28.2µM*	?	28.2µM*	44.7µM*	28.2µM*	?
O=C1NC(=O)N(CCc2ccc(F)cc2)C(=O)/C1=C/c1ccco1	?	1.06µM*	10µM*	35.5µM*	10µM*	39.8µM*	31.6µM*	?
O=C1NC(=S)N(c2ccccc2)C(=O)/C1=C/c1ccco1	?	2.99µM*	-6.8%[0.501 µM]	2.82µM*	20µM*	3.16µM*	11.2µM*	15.8µM*
CN1CCCCC1c1cccnc1 (stereo unspecified)	12.4%	nt	41.0%[59 µM]	nt	nt	nt	nt	nt
O=C1NC(=O)N(c2cccc(Cl)c2)C(=O)/C1=C\c1ccc(Sc2nc3ccccc3[nH]2)o1	10µM*	2.67µM*	3.16µM*	?	35.5µM*	35.5µM*	15.8µM*	15.8µM*
CN1CCC(O)(c2ccccc2)C2CCCC21 (stereo unspecified)	-0.1%	-2.2%	-4.1%[59 µM]	23.2%	-4.6%	-8.6%	nt	nt

From PubChem
